Screens as filed in PubChem.
MCL1-BIM inh – disrupts human MCL1 binding to BIM-BH3 peptide. Q07820. GST-MCL1 / FITC-Bim-BH3 fluorescence polarization. inhibition, % at 10.9 µM. 320,000 tested, 0.68% active. AID 2057;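 active means inhibition above the mean inhibition of all tested compounds plus 3 SD, set per campaign, cut at about 40% in these data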;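 further: higher means more loss of mP so more displacement of Bim peptide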
MEX-5 binding – C. elegans MEX-5 TCR-2 RNA binding activity | 300,000 tested, 0.38% active | Q9XUB2 | activity score (negative = inhibition of binding), % at 10 µM | MEX-5/FITC-TCR2 RNA binding, fluorescence polarization; stronger effect = lower value;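 active means inhibition past about -25% in most replicates, and total fluorescence under double the plate's negative control median, limit read from the data; inconclusive means replicates evenly split on the limit, or fluorescence at least double controls; inactive means too little inhibition in most replicates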
IDE cell inh – inhibits human insulin-degrading enzyme in HEK cells | P14735 | FAbetaB cleavage, fluorescence polarization | inhibition, % at 5.59 µM | 320,000 tested, 0.41% active | AID 434962;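 active means percent inhibition above the average of all tested compounds plus 3 SD, set per screening campaign, cut at about 16% in these data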;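 further: IDE supplied by intact live HEK cells; FP after avidin binding of uncleaved biotin substrate so inhibition keeps polarization high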
IDE cell activ – boosts human insulin-degrading enzyme activity in HEK cells; FAbeta-B cleavage, fluorescence polarization; 0% vehicle, 100% cell-free pure enzyme wells; activation, % at 5.96 µM; 340,000 tested, 0.073% active; AID 493087;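 active means activation above the mean of all tested compounds plus 3 SD, set per screening campaign, cut at about 17% in these data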
Bcl-xL primary – Bcl-xL (human) inhibition | Q07817 | GST-Bcl-xL / FITC-Bim BH3 peptide fluorescence polarization | inhibition, % at 10.9 µM | 320,000 tested, 0.7% active;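 active means inhibition above the mean of all tested compounds plus 3 SD, cutoff set per campaign, cut at about 30% in these data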;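 further: inhibitors lower millipolarization by displacing the labeled peptide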
GLD-1 RNA inh – GLD-1-TGE RNA interaction inhibition (C. elegans); AID 2280; purified GLD-1 + fluorescein TGE RNA, fluorescence polarization; inhibition, % at 5.96 µM; 320,000 tested, 0.44% active;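 active means percent inhibition above a per-plate cutoff, the plate mean of test compounds plus 3 SD, cut at about 30% in these data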
Target sequence (Q17339 whole entry, looked up): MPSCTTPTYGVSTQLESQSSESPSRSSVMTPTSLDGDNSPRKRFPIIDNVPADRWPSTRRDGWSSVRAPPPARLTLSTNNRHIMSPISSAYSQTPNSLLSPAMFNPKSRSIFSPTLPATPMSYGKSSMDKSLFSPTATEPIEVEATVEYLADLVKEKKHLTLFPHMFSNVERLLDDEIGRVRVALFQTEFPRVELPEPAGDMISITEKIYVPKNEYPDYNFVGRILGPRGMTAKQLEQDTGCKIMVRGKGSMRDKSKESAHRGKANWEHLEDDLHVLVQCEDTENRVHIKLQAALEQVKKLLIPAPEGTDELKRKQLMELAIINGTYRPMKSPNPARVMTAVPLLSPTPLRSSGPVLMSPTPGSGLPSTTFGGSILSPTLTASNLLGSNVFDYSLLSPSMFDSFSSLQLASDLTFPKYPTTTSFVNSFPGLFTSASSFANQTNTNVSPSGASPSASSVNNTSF
BCLXL inh confirm – counter-screen for MCL1 inhibitors: confirmation of human Bcl-xL inhibitors; inhibition, % at 10.9 µM; shares compounds with MCL1-BIM inh; 1,700 tested, 54% active; AID 2166; GST-Bcl-xL / FITC-Bim BH3 peptide FP binding;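 active means inhibition above a cutoff equal to the mean inhibition of all tested compounds plus 3 SD, cut at about 30% in these data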
MCL1 BIM confirm – confirmation of human MCL1 and BIM-BH3 interaction inhibitors. GST-MCL1 / FITC-Bim-BH3 fluorescence polarization. 1,700 tested, 61% active. AID 2168. shares compounds with MCL1-BIM inh. inhibition, % at 10.9 µM;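 active means inhibition above the average of all tested compounds plus 3 SD, cut at about 40% in these data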
Each line names hits and unclear results; the compound was inactive in the other large screens (follow-up assays come after a bar, where shown). Most compounds without a hit are left out; they make up all but 1.5% or so of the library.

COc1ccc(-n2c(C)cc(-c3csc(NC(=O)c4ccc(S(=O)(=O)N(C)C)cc4)n3)c2C)cc1	none
CN1CC=C2C(C#N)=C(N)C(C#N)(C#N)C(c3cccc(Cl)c3Cl)C2C1 (stereo not given)	MCL1-BIM inh 87.6, MEX-5 binding -29.2, Bcl-xL primary 83.4, GLD-1 RNA inh 68.5 | BCLXL inh confirm 56.2 | MCL1 BIM confirm 60.6
CSc1nnc(N2C(=O)C(O)=C(C(=O)c3ccco3)C2c2ccccc2F)s1 (stereo not given)	MCL1-BIM inh 79.8, Bcl-xL primary 69.5, GLD-1 RNA inh 86.3 | BCLXL inh confirm inactive | MCL1 BIM confirm inactive
Brc1cccc(C2Nc3cccc4cccc(c34)N2)c1	MCL1-BIM inh 44.2 | BCLXL inh confirm inactive | MCL1 BIM confirm inactive
COc1ccc(CNC(=O)C(C#N)c2nc3ccccc3nc2N2CCCC2)cc1 (stereo not given)	MCL1-BIM inh 53.7, MEX-5 binding inconclusive, Bcl-xL primary 45.9 | BCLXL inh confirm 63.0 | MCL1 BIM confirm 74.7
C=CCN=c1scc(-c2ccco2)n1/N=C/c1ccc(O)c(O)c1O	MCL1-BIM inh 49.8, MEX-5 binding -28.3 | BCLXL inh confirm inactive | MCL1 BIM confirm 77.7
NC(=S)Nc1cccc2cc3ccccc3cc12	MCL1-BIM inh 52.9, Bcl-xL primary 57.0 | BCLXL inh confirm 81.0 | MCL1 BIM confirm 94.6
Cn1c(NC(=O)/C=C/c2ccco2)cc(=O)n(C)c1=O	none
Cc1cc(Nc2ccccc2C(=O)O)nc2nc3ccccc3c(=O)n12	none
CCOC(=O)CN1C=C(c2ccc3ccccc3n2)C(C[N+](=O)[O-])c2ccccc21 (stereo not given)	MCL1-BIM inh 106, Bcl-xL primary 101 | BCLXL inh confirm 138 | MCL1 BIM confirm 172
CN(C)C1(CN=Cc2cc(Cl)cc([N+](=O)[O-])c2O)CCCCC1	MCL1-BIM inh 60.5 | BCLXL inh confirm inactive | MCL1 BIM confirm inactive
O=C(NCC1CCCO1)c1nn2c(C(F)(F)F)cc(-c3ccco3)nc2c1Cl (stereo not given)	none
Cn1ncc(Cl)c1C(=O)Nc1cccc(Cl)c1	none
Cn1nc(-c2ccccc2F)c2cc(C(=O)Nc3ccc4c(c3)OCCO4)sc21	none
CN(CCC#N)C(=O)COC(=O)c1c2c(nc3ccccc13)/C(=C/c1ccco1)CC2	MCL1-BIM inh 67, Bcl-xL primary 44 | BCLXL inh confirm 40 | MCL1 BIM confirm 48
Cc1nnc(N2C(=O)C(O)=C(C(=O)c3ccco3)C2c2cccc3ccccc23)s1 (stereo not given)	none
Cc1nc2ccccc2c2oc(C(=O)Nc3ccc(C(C)C)cc3)cc12	none
COc1ccc(S(=O)(=O)Nc2cc(SCC(=O)O)c(O)c3ccccc23)cc1	MEX-5 binding -53 (no result: MCL1-BIM inh) | BCLXL inh confirm inactive
COC(=O)Cn1ncc(N2CC(C)OC(C)C2)c(Cl)c1=O (stereo not given)	none
Nc1c(Br)cc2c(c1Br)C(O)c1ccccc1-2 (stereo not given)	none (no result: MCL1-BIM inh, MEX-5 binding, IDE cell inh, Bcl-xL primary, GLD-1 RNA inh)
N#C/C(=C\c1ccc[nH]1)C(=O)Nc1ccccc1Cl	MCL1-BIM inh 47, Bcl-xL primary 52 | BCLXL inh confirm inactive | MCL1 BIM confirm inactive
CCOc1ccc(N2CSC3=C(C#N)C(c4ccco4)CC(=O)N3C2)cc1 (stereo not given)	MCL1-BIM inh 77.7 | BCLXL inh confirm inactive | MCL1 BIM confirm 62.8
N#CC1=C(N)Oc2cc(O)c(Cl)cc2C1c1ccccc1F (stereo not given)	MCL1-BIM inh 56.6, MEX-5 binding -46.2, IDE cell inh 34.3, Bcl-xL primary 78.4, GLD-1 RNA inh 59.2 | BCLXL inh confirm 91.0 | MCL1 BIM confirm 118.3
O=[N+]([O-])c1ccc2nc(-c3cccnc3)[nH]c2c1	none
CN=c1scc(-c2cccs2)n1/N=C/c1ccc(O)c(O)c1O	MCL1-BIM inh 53.0 | BCLXL inh confirm 68.4 | MCL1 BIM confirm 55.5
